Experimental data as given in the supplement of paper PMC4466140.

Target: AgAbp1
Test: SPOT peptide array binding signal intensity (averaged, normalized) (arbitrary units (background-subtracted, floor 0; scale differs between SH3 domains)); higher = stronger binding of the SH3 domain to the peptide
Summary of the method: (§1)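 The binding signal is the normalized, background-subtracted spot intensity averaged over replicates; its arbitrary units differ between domains. It was obtained by incubating 10 μg/ml GST-fused SH3 domains from four yeast species overnight at 4°C in TBS-based blocking buffer on cellulose membranes with synthetic 15-mer peptides, cysteines replaced by serines, then detecting with anti-GST antibody, HRP anti-mouse secondary and luminol.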

Binder	SPOT peptide array binding signal intensity
WRPRIVPILPYITRL	6

Target: AgBbc1
Test: as above
Summary of the method: as §1

Binder	SPOT peptide array binding signal intensity
WRPRIVPILPYITRL	13.5

Target: AgBem1-D1
Test: as above
Summary of the method: as §1

Binder	SPOT peptide array binding signal intensity
WRPRIVPILPYITRL	108

Target: AgBzz1-D1
Test: as above
Summary of the method: as §1

Binder	SPOT peptide array binding signal intensity
WRPRIVPILPYITRL	11

Target: AgBzz1-D2
Test: as above
Summary of the method: as §1

Binder	SPOT peptide array binding signal intensity
WRPRIVPILPYITRL	7.5

Target: AgCyk3
Test: as above
Summary of the method: as §1

Binder	SPOT peptide array binding signal intensity
WRPRIVPILPYITRL	9

Target: AgFus1
Test: as above
Summary of the method: as §1

Binder	SPOT peptide array binding signal intensity
WRPRIVPILPYITRL	90

Target: AgHof1
Test: as above
Summary of the method: as §1

Binder	SPOT peptide array binding signal intensity
WRPRIVPILPYITRL	132

Target: AgHse1
Test: as above
Summary of the method: as §1

Binder	SPOT peptide array binding signal intensity
WRPRIVPILPYITRL	434

Target: AgLsb1
Test: as above
Summary of the method: as §1

Binder	SPOT peptide array binding signal intensity
WRPRIVPILPYITRL	11

Target: AgLsb4
Test: as above
Summary of the method: as §1

Binder	SPOT peptide array binding signal intensity
WRPRIVPILPYITRL	22

Target: AgMyo5
Test: as above
Summary of the method: as §1

Binder	SPOT peptide array binding signal intensity
WRPRIVPILPYITRL	2.5

Target: AgNbp2
Test: as above
Summary of the method: as §1

Binder	SPOT peptide array binding signal intensity
WRPRIVPILPYITRL	140

Target: AgRvs167
Test: as above
Summary of the method: as §1

Binder	SPOT peptide array binding signal intensity
WRPRIVPILPYITRL	2

Target: AgSho1
Test: as above
Summary of the method: as §1

Binder	SPOT peptide array binding signal intensity
WRPRIVPILPYITRL	17

Target: AgSla1-D1-D2
Test: as above
Summary of the method: as §1

Binder	SPOT peptide array binding signal intensity
WRPRIVPILPYITRL	6.5

Target: AgSla1-D3
Test: as above
Summary of the method: as §1

Binder	SPOT peptide array binding signal intensity
WRPRIVPILPYITRL	4

Target: CaAbp1-D1
Test: as above
Summary of the method: as §1

Binder	SPOT peptide array binding signal intensity
WRPRIVPILPYITRL	109

Target: CaAbp1-D2
Test: as above
Summary of the method: as §1

Binder	SPOT peptide array binding signal intensity
WRPRIVPILPYITRL	92.5

Target: CaBbc1
Test: as above
Summary of the method: as §1

Binder	SPOT peptide array binding signal intensity
WRPRIVPILPYITRL	58.8

Target: CaBem1-D1
Test: as above
Summary of the method: as §1

Binder	SPOT peptide array binding signal intensity
WRPRIVPILPYITRL	22

Target: CaBzz1-D1
Test: as above
Summary of the method: as §1

Binder	SPOT peptide array binding signal intensity
WRPRIVPILPYITRL	49.5

Target: CaBzz1-D2
Test: as above
Summary of the method: as §1

Binder	SPOT peptide array binding signal intensity
WRPRIVPILPYITRL	24.2

Target: CaCyk3
Test: as above
Summary of the method: as §1

Binder	SPOT peptide array binding signal intensity
WRPRIVPILPYITRL	29.5

Target: CaFus1
Test: as above
Summary of the method: as §1

Binder	SPOT peptide array binding signal intensity
WRPRIVPILPYITRL	460

Target: CaHof1
Test: as above
Summary of the method: as §1

Binder	SPOT peptide array binding signal intensity
WRPRIVPILPYITRL	2

Target: CaHse1
Test: as above
Summary of the method: as §1

Binder	SPOT peptide array binding signal intensity
WRPRIVPILPYITRL	32

Target: CaLsb1
Test: as above
Summary of the method: as §1

Binder	SPOT peptide array binding signal intensity
WRPRIVPILPYITRL	3.5

Target: CaLsb4
Test: as above
Summary of the method: as §1

Binder	SPOT peptide array binding signal intensity
WRPRIVPILPYITRL	56

Target: CaMyo5
Test: as above
Summary of the method: as §1

Binder	SPOT peptide array binding signal intensity
WRPRIVPILPYITRL	1.5

Target: CaNbp2
Test: as above
Summary of the method: as §1

Binder	SPOT peptide array binding signal intensity
WRPRIVPILPYITRL	574

Target: CaRvs167
Test: as above
Summary of the method: as §1

Binder	SPOT peptide array binding signal intensity
WRPRIVPILPYITRL	54

Target: CaRvs167-3
Test: as above
Summary of the method: as §1

Binder	SPOT peptide array binding signal intensity
WRPRIVPILPYITRL	56

Target: CaSho1
Test: as above
Summary of the method: as §1

Binder	SPOT peptide array binding signal intensity
WRPRIVPILPYITRL	298

Target: CaSla1-D1-D2
Test: as above
Summary of the method: as §1

Binder	SPOT peptide array binding signal intensity
WRPRIVPILPYITRL	6

Target: CaSla1-D3
Test: as above
Summary of the method: as §1

Binder	SPOT peptide array binding signal intensity
WRPRIVPILPYITRL	2

Target: ScAbp1
Test: as above
Summary of the method: as §1

Binder	SPOT peptide array binding signal intensity
WRPRIVPILPYITRL	17

Target: ScBbc1
Test: as above
Summary of the method: as §1

Binder	SPOT peptide array binding signal intensity
WRPRIVPILPYITRL	4.25

Target: ScBem1-D1
Test: as above
Summary of the method: as §1

Binder	SPOT peptide array binding signal intensity
WRPRIVPILPYITRL	1

Target: ScBzz1-D1
Test: as above
Summary of the method: as §1

Binder	SPOT peptide array binding signal intensity
WRPRIVPILPYITRL	1.5

Target: ScBzz1-D2
Test: as above
Summary of the method: as §1

Binder	SPOT peptide array binding signal intensity
WRPRIVPILPYITRL	15.5

Target: ScCyk3
Test: as above
Summary of the method: as §1

Binder	SPOT peptide array binding signal intensity
WRPRIVPILPYITRL	33

Target: ScFus1
Test: as above
Summary of the method: as §1

Binder	SPOT peptide array binding signal intensity
WRPRIVPILPYITRL	75

Target: ScHof1
Test: as above
Summary of the method: as §1

Binder	SPOT peptide array binding signal intensity
WRPRIVPILPYITRL	365

Target: ScHse1
Test: as above
Summary of the method: as §1

Binder	SPOT peptide array binding signal intensity
WRPRIVPILPYITRL	636

Target: ScLsb1
Test: as above
Summary of the method: as §1

Binder	SPOT peptide array binding signal intensity
WRPRIVPILPYITRL	32.5

Target: ScLsb2
Test: as above
Summary of the method: as §1

Binder	SPOT peptide array binding signal intensity
WRPRIVPILPYITRL	7

Target: ScLsb3
Test: as above
Summary of the method: as §1

Binder	SPOT peptide array binding signal intensity
WRPRIVPILPYITRL	148

Target: ScLsb4
Test: as above
Summary of the method: as §1

Binder	SPOT peptide array binding signal intensity
WRPRIVPILPYITRL	18.5

Target: ScMyo3
Test: as above
Summary of the method: as §1

Binder	SPOT peptide array binding signal intensity
WRPRIVPILPYITRL	2

Target: ScMyo5
Test: as above
Summary of the method: as §1

Binder	SPOT peptide array binding signal intensity
WRPRIVPILPYITRL	0.5

Target: ScNbp2
Test: as above
Summary of the method: as §1

Binder	SPOT peptide array binding signal intensity
WRPRIVPILPYITRL	224

Target: ScPex13
Test: as above
Summary of the method: as §1

Binder	SPOT peptide array binding signal intensity
WRPRIVPILPYITRL	1

Target: ScRvs167
Test: as above
Summary of the method: as §1

Binder	SPOT peptide array binding signal intensity
WRPRIVPILPYITRL	251

Target: ScSho1
Test: as above
Summary of the method: as §1

Binder	SPOT peptide array binding signal intensity
WRPRIVPILPYITRL	182

Target: ScSla1-D1-D2
Test: as above
Summary of the method: as §1

Binder	SPOT peptide array binding signal intensity
WRPRIVPILPYITRL	≤ 0

Target: ScSla1-D3
Test: as above
Summary of the method: as §1

Binder	SPOT peptide array binding signal intensity
WRPRIVPILPYITRL	≤ 0

Target: SpAbp1-D1
Test: as above
Summary of the method: as §1

Binder	SPOT peptide array binding signal intensity
WRPRIVPILPYITRL	36

Target: SpBbc1
Test: as above
Summary of the method: as §1

Binder	SPOT peptide array binding signal intensity
WRPRIVPILPYITRL	7

Target: SpBzz1-D1
Test: as above
Summary of the method: as §1

Binder	SPOT peptide array binding signal intensity
WRPRIVPILPYITRL	179

Target: SpBzz1-D2
Test: as above
Summary of the method: as §1

Binder	SPOT peptide array binding signal intensity
WRPRIVPILPYITRL	1.5

Target: SpCyk3
Test: as above
Summary of the method: as §1

Binder	SPOT peptide array binding signal intensity
WRPRIVPILPYITRL	10

Target: SpHof1
Test: as above
Summary of the method: as §1

Binder	SPOT peptide array binding signal intensity
WRPRIVPILPYITRL	14.5

Target: SpHof1-2
Test: as above
Summary of the method: as §1

Binder	SPOT peptide array binding signal intensity
WRPRIVPILPYITRL	18.5

Target: SpHof1-3
Test: as above
Summary of the method: as §1

Binder	SPOT peptide array binding signal intensity
WRPRIVPILPYITRL	328

Target: SpHse1
Test: as above
Summary of the method: as §1

Binder	SPOT peptide array binding signal intensity
WRPRIVPILPYITRL	315

Target: SpLsb1
Test: as above
Summary of the method: as §1

Binder	SPOT peptide array binding signal intensity
WRPRIVPILPYITRL	3

Target: SpLsb4
Test: as above
Summary of the method: as §1

Binder	SPOT peptide array binding signal intensity
WRPRIVPILPYITRL	157

Target: SpMyo1
Test: as above
Summary of the method: as §1

Binder	SPOT peptide array binding signal intensity
WRPRIVPILPYITRL	107

Target: SpNbp2
Test: as above
Summary of the method: as §1

Binder	SPOT peptide array binding signal intensity
WRPRIVPILPYITRL	55.5

Target: SpPex13
Test: as above
Summary of the method: as §1

Binder	SPOT peptide array binding signal intensity
WRPRIVPILPYITRL	6.5

Target: SpRvs167
Test: as above
Summary of the method: as §1

Binder	SPOT peptide array binding signal intensity
WRPRIVPILPYITRL	167

Target: SpSla1-D1-D2
Test: as above
Summary of the method: as §1

Binder	SPOT peptide array binding signal intensity
WRPRIVPILPYITRL	≤ 0

Target: SpSla1-D3
Test: as above
Summary of the method: as §1

Binder	SPOT peptide array binding signal intensity
WRPRIVPILPYITRL	≤ 0
